Among the data in PubChem BioAssay (Tox21) are Potency values, retold here.

“And” between values parts separate entries of the source, which are not always exact repeats. Equal entries are not always repeated. The source made the active and inactive calls. Entries that show only a call come without a potency. Unless noted, calls come from the whole dose curve.

Sequence of Estrogen receptor (Homo sapiens) (P03372 whole entry, looked up): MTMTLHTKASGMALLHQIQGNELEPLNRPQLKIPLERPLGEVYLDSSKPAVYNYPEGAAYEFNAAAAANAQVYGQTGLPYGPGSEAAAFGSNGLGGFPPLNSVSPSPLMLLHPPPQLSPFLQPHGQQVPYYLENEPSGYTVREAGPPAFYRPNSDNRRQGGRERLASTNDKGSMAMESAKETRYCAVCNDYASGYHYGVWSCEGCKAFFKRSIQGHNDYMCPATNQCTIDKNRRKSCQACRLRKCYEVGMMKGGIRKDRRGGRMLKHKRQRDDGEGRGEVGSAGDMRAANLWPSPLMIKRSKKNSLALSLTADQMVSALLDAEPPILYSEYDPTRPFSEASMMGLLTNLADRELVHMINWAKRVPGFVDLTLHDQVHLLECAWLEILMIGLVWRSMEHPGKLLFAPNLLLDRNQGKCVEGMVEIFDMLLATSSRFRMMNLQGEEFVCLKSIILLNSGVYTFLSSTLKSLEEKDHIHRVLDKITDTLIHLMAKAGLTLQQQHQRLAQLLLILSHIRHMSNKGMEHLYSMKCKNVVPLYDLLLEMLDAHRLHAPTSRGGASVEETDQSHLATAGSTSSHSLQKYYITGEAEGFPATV

For one assay, the system named is thyroid hormone receptor (rat, GH3 cells). Kind of assay: qHTS assay to identify small molecule agonists of the thyroid receptor (TR) signaling pathway (AID 743066). The conditions noted are these: GH3.TRE-Luc cells, TR agonist luciferase, 24 h; series mostly up to 83.9 µM.
Take `CC(C)(c1cc(Br)c(O)c(Br)c1)c1cc(Br)c(O)c(Br)c1`: the Potency result was “inactive”.
Same read-out and setting: the result for `O=C1C=CC(=O)N1c1ccccc1` reads “inactive”; that for `CCC(C)c1cc([N+](=O)[O-])cc([N+](=O)[O-])c1OC(=O)OC(C)C` (centres undefined), “inactive”; that for `c1cc(OCC2CO2)cc(OCC2CO2)c1` (centres undefined), “inactive”.
The same measure, in the same setting: the result for `CCCCCCC(C)Nc1ccc(Nc2ccccc2)cc1` (centres undefined) reads “inactive”.
Turning to `Oc1ccc(-c2ccc(O)cc2)cc1`, the Potency entry was “inactive”.
The same measure, in the same setting: the result for `CC(=O)OC(OC(C)=O)c1ccc([N+](=O)[O-])o1` reads “inactive”; that for `C=C1C(C)(C)[C@@]2(Cl)C(Cl)[C@]1(Cl)C(Cl)(Cl)C2(Cl)Cl` (some centres undefined), “inactive”.

In another assay the target is Estrogen receptor (Homo sapiens) (UniProt P03372). Kind of assay: qHTS assay to identify small molecule antagonists of the estrogen receptor alpha (ER-alpha) signaling pathway (AID 743069; active = well fitted curve in the direction sought with a large enough effect in the signal ratio in the repeat runs, not every such curve was filed as active; inconclusive = weak or mixed curves, or effect the other way; inactive = no such curve, though single readings can be large or run the other way; the % refers to the signal ratio; note: potency is the fitted concentration of half-maximal effect). The conditions noted are these: HEK293 ER-alpha-UAS-bla, beta-lactamase ratio, antagonist mode; series mostly up to 69.4 µM. Summed up:
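Estradiol-stimulated ER-alpha-UAS-bla HEK293 cells, 18 hr compound exposure at 37C. LiveBLAzer B/G substrate, 2 hr RT, fluorescence read.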
Background: qHTS replaces the single test concentration by a dilution series.
Regarding `CCCCCCCCCCOCC(O)CN` (centres undefined), the Potency result is “inactive”.
Regarding `CCN(CC)CCNc1ccc(CO)c2sc3ccccc3c(=O)c12`, the Potency was 30.1 µM [inconclusive] (active).
On the same count and under the same terms, the result for `COc1cc(C=C2CCC/C(=C\c3ccc(O)c(OC)c3)C2=O)ccc1O` reads 15.1 µM [inconclusive] (active); that for `CCCCOc1ccc(C(=O)CCN2CCCCC2)cc1`, “inactive”.
Take `CNC(=O)c1cc(Oc2ccc(NC(=O)Nc3ccc(Cl)c(C(F)(F)F)c3)cc2)ccn1`: the Potency is 6.01 µM [inconclusive] (active).
Consider `C=C(c1ccc(C(=O)O)cc1)c1cc2c(cc1C)C(C)(C)CCC2(C)C`, for which the Potency was 17.4 µM [fluorescent] (active).
Still for that read-out and setting: as for `COc1cccc(CCc2ccccc2OCC(CN(C)C)OC(=O)CCC(=O)O)c1` (centres undefined), the entry is “inactive”.
The same measure, in the same setting: as for `NC(=O)C(=O)N/N=C/c1ccc([N+](=O)[O-])o1`, the entry is “inactive”.
Still for that read-out and setting: as for `CCN(CC)CCOc1ccc(C(O)(Cc2ccc(Cl)cc2)c2ccc(C)cc2)cc1` (centres undefined), the figure is 23.9 µM [inconclusive] (active); as for `CC(C(O)c1ccccc1)N(C)CCOC(c1ccccc1)c1ccccc1` (centres undefined), “inactive”; as for `CSc1ccc2c(c1)N(CCC1CCCCN1C)c1ccccc1S2` (centres undefined), 23.9 µM [inconclusive] (active).
As for `Cc1cc2c(C(C)C)c(O)c(O)c(C=O)c2c(O)c1-c1c(C)cc2c(C(C)C)c(O)c(O)c(C=O)c2c1O`, the Potency is 9.52 µM [inconclusive] (active).

Tested on in a further assay: not listed separately
Kind of assay: qHTS assay to identify small molecule antagonists of the estrogen receptor alpha (ER-alpha) signaling pathway - cell viability counter screen (AID 743074).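 Note: HEK293 cells carrying ER-alpha-UAS-bla reporter stimulated with 17beta-estradiol; nearly all actives have a fitted effect of over 45% in size.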 Note: potency is the fitted concentration of half-maximal effect. The conditions noted are these: ERalpha-bla HEK293 viability, CellTiter-Glo luminescence, 18 h; series mostly up to 69.4 µM.
Take `CCCCCCCCCCOCC(O)CN` (centres undefined): the Potency entry is “inactive”.
Same read-out and setting: the result for `O=C1NC2CCCCN2C12CCN(CCCN1c3ccccc3CCc3ccc(Cl)cc31)CC2` (centres undefined) reads “inactive”.
Still for that read-out and setting: as for `CCN(CC)CCNc1ccc(CO)c2sc3ccccc3c(=O)c12`, the entry is “inactive”.
Still for that read-out and setting: as for `CCOC(=O)C1=C(C)NC(C)=C(C(=O)OCC)C1c1ccccc1/C=C/C(=O)OC(C)(C)C`, the entry is “inactive”; as for `Cc1nc(Nc2ncc(C(=O)Nc3c(C)cccc3Cl)s2)cc(N2CCN(CCO)CC2)n1`, “inactive”; as for `C=C[C@](C)(O)CC[C@@H]1[C@@]2(C)CCCC(C)(C)[C@@H]2CC[C@@]1(C)O`, 54.9 µM (active).
Take `CCCCCCCC/C=C\CCCCCCCC(=O)NCc1ccc(O)c(OC)c1`: the Potency entry was “inactive”.
On the same count and under the same terms, as for `CCCCOc1ccc(C(=O)CCN2CCCCC2)cc1`, the entry is “inactive”; as for `CNC(=O)c1cc(Oc2ccc(NC(=O)Nc3ccc(Cl)c(C(F)(F)F)c3)cc2)ccn1`, 21.3 µM (active); as for `CC=O`, 57.5 µM (active).
Still for that read-out and setting: the result for `CC(C)(C)CC(C)(C)c1ccccc1O` reads 49.2 µM (active); that for `O[C@@H](c1cc(C(F)(F)F)nc2c(C(F)(F)F)cccc12)[C@H]1CCCCN1`, 23.9 µM (active); that for `CCN(CC)CCCN(c1ccccc1)C1Cc2ccccc2C1`, 19 µM (active).
Consider `COc1cccc(CCc2ccccc2OCC(CN(C)C)OC(=O)CCC(=O)O)c1` (centres undefined), for which the Potency entry was “inactive”.
In the case of `NC(=O)C(=O)N/N=C/c1ccc([N+](=O)[O-])o1`, the Potency entry is “inactive”.
Same read-out and setting: the result for `COCC(=O)O[C@]1(CCN(C)CCCc2nc3ccccc3[nH]2)CCc2cc(F)ccc2[C@@H]1C(C)C` reads 9.52 µM (active); that for `CC(C)(C)c1cc(/C=C2\SC(=N)NC2=O)cc(C(C)(C)C)c1O`, 54.9 µM (active); that for `O=C1NCCN1CCN1CCC(c2cn(-c3ccc(F)cc3)c3ccc(Cl)cc23)CC1`, 15.1 µM (active) and 9.52 µM (active).
Turning to `O=C(Nc1ccc(Cl)cc1)Nc1ccc(Cl)c(C(F)(F)F)c1`, the Potency is 9.52 µM (active).
The same measure, in the same setting: the result for `CCCOc1sc(C(=O)N2CCC(c3cc(CN)ccc3F)CC2)c(C)c1Br` reads 44.9 µM (active); that for `CSc1ccc2c(c1)N(CCC1CCCCN1C)c1ccccc1S2` (centres undefined), 54.7 µM (active); that for `Cc1cc2c(C(C)C)c(O)c(O)c(C=O)c2c(O)c1-c1c(C)cc2c(C(C)C)c(O)c(O)c(C=O)c2c1O`, 21.3 µM (active).

The next assay has as its target Estrogen receptor (Homo sapiens) (UniProt P03372). Kind of assay: qHTS assay to identify small molecule agonists of the estrogen receptor alpha (ER-alpha) signaling pathway (AID 743075).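 Note: HEK293 GripTite cells with ER-alpha and UAS-driven beta-lactamase reporter.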 Note: potency is the fitted concentration of half-maximal effect. Conditions: HEK293 ER-alpha-UAS-bla, beta-lactamase FRET ratio, 18 h; series mostly up to 70.1 µM.
With `O=C1NC2CCCCN2C12CCN(CCCN1c3ccccc3CCc3ccc(Cl)cc31)CC2` (centres undefined), the Potency entry was “inactive”.
For the compound `CCN(CC)CCNc1ccc(CO)c2sc3ccccc3c(=O)c12`, the Potency entry is “inactive”.
On the same count and under the same terms, the result for `CCOC(=O)C1=C(C)NC(C)=C(C(=O)OCC)C1c1ccccc1/C=C/C(=O)OC(C)(C)C` reads 6.74 µM [fluorescent] (active); that for `Cc1nc(Nc2ncc(C(=O)Nc3c(C)cccc3Cl)s2)cc(N2CCN(CCO)CC2)n1`, “inactive”.
Still for that read-out and setting: as for `C=C[C@](C)(O)CC[C@@H]1[C@@]2(C)CCCC(C)(C)[C@@H]2CC[C@@]1(C)O`, the entry is “inactive”; as for `CN1CCN(C2Cc3ccccc3Sc3ccc(Cl)cc32)CC1` (centres undefined), “inactive”; as for `COc1cc(C=C2CCC/C(=C\c3ccc(O)c(OC)c3)C2=O)ccc1O`, “inactive”.
`CCCCOc1ccc(C(=O)CCN2CCCCC2)cc1`: the Potency entry is “inactive”.
With `CNC(=O)c1cc(Oc2ccc(NC(=O)Nc3ccc(Cl)c(C(F)(F)F)c3)cc2)ccn1`, the Potency entry was “inactive”.
Same read-out and setting: the result for `CC(C)(C)CC(C)(C)c1ccccc1O` reads 22 µM [inconclusive] (active); that for `O[C@@H](c1cc(C(F)(F)F)nc2c(C(F)(F)F)cccc12)[C@H]1CCCCN1`, 26.8 µM [inconclusive] (active).
`CCN(CC)CCCN(c1ccccc1)C1Cc2ccccc2C1`: the Potency entry is “inactive”.
The same measure, in the same setting: as for `COc1cccc(CCc2ccccc2OCC(CN(C)C)OC(=O)CCC(=O)O)c1` (centres undefined), the entry is “inactive”.
On the same count and under the same terms, the result for `NC(=O)C(=O)N/N=C/c1ccc([N+](=O)[O-])o1` reads “inactive”; that for `O=C1NCCN1CCN1CCC(c2cn(-c3ccc(F)cc3)c3ccc(Cl)cc23)CC1`, “inactive”; that for `O=C(Nc1ccc(Cl)cc1)Nc1ccc(Cl)c(C(F)(F)F)c1`, “inactive”.
For `CCN(CC)CCOc1ccc(C(O)(Cc2ccc(Cl)cc2)c2ccc(C)cc2)cc1` (centres undefined), the Potency entry is “inactive”.
Still for that read-out and setting: as for `c1cc(OCC2CO2)cc(OCC2CO2)c1` (centres undefined), the entry is “inactive”; as for `CC(C(O)c1ccccc1)N(C)CCOC(c1ccccc1)c1ccccc1` (centres undefined), “inactive”.
Same read-out and setting: the result for `CSc1ccc2c(c1)N(CCC1CCCCN1C)c1ccccc1S2` (centres undefined) reads “inactive”.
For the compound `COc1cc(C(=O)NS(=O)(=O)c2ccccc2C)ccc1Cc1cn(C)c2ccc(NC(=O)OC3CCCC3)cc12`, the Potency entry was “inactive”.
Take `Cc1cc2c(C(C)C)c(O)c(O)c(C=O)c2c(O)c1-c1c(C)cc2c(C(C)C)c(O)c(O)c(C=O)c2c1O`: the Potency entry is “inactive”.
